Source: PubChem
DAGLB inhibitor = DAGLB lipase inhibitors, primary screen, biochemical, fluorescence, HTS; AID 504411, 2011; HEK293T DAGLB membrane lysate, EnzChek fluorogenic substrate; inhibition, % at 5.17 µM; actives 0.059% (n = 340,000); Diacylglycerol lipase-beta (Homo sapiens), Q8NCG7; in the data active = inhibition above about 34%;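 note: 0% = enzyme with vehicle and 100% = wells lacking enzyme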
PAFAH1B3 FP inh = PAFAH1B3 enzyme inhibitors, primary screen, biochemical, fluorescence polarization, human; Platelet-activating factor acetylhydrolase IB subunit alpha1 (Homo sapiens), Q15102; actives 0.28% (n = 340,000); recombinant PAFAH1B3, FP-rhodamine probe; AID 492972, 2010; inhibition, % at 3.39 µM;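 active = inhibition above the screen-wide average of all tested compounds plus 3 SD, cut at about 25% in these data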;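 note: 0% = enzyme with DMSO only and 100% = wells lacking PAFAH1B3 protein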
Target sequence (Q15102 whole entry, looked up): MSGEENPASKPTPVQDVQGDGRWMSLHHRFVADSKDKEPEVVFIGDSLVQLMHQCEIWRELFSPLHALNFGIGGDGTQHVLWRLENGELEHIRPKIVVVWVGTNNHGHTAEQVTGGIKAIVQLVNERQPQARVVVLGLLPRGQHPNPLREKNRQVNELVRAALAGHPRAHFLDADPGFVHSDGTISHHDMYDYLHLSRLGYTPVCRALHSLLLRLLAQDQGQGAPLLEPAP
pPAFAH inh = pPAFAH enzyme inhibitors, primary screen, biochemical, fluorescence polarization, human; Platelet-activating factor acetylhydrolase (Homo sapiens), Q13093; recombinant pPAFAH, FP-rhodamine probe fluorescence polarization; inhibition, % at 3.39 µM; actives 1.5% (n = 330,000);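 active = inhibition above the mean inhibition across the screen plus 3 SD, cut at about 25% in these data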;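 note: inhibitors block binding of the rhodamine activity-based probe so polarization drops; 0% = enzyme with DMSO and 100% = wells lacking pPAFAH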
Target sequence (Q13093 whole entry, looked up): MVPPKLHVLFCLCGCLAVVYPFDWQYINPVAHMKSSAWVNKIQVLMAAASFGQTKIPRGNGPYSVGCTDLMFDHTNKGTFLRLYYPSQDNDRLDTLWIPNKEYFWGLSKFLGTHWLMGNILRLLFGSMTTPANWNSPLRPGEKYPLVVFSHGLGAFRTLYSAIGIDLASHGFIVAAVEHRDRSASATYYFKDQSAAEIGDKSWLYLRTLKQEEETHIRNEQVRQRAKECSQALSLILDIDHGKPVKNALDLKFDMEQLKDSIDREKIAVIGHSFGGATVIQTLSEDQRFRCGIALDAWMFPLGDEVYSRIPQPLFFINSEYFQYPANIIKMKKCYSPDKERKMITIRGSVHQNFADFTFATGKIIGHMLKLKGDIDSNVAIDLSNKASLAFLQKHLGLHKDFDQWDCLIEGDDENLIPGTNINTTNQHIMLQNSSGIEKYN
PAFAH1B2 inh = PAFAH1B2 enzyme inhibitors, primary screen, biochemical, fluorescence polarization, human; Platelet-activating factor acetylhydrolase IB subunit alpha2 (Homo sapiens), P68402; recombinant PAFAH1B2, FP-rhodamine activity probe; inhibition, % at 3.39 µM; actives 1.2% (n = 340,000); AID 492953, 2010;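 active = inhibition above the mean of all tested compounds plus 3 SD, cut at about 24% in these data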;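 note: 0% = enzyme with DMSO and 100% = wells lacking PAFAH1B2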
HTRA1 inh = HTRA1 serine protease inhibitors, primary screen, biochemical, fluorescence polarization, HTS; actives 0.5% (n = 340,000); AID 504803, 2011; inhibition, % at 5.96 µM; Q92743; recombinant HTRA1, FP-rhodamine activity-based probe; in the data active = inhibition above about 36%;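 note: 0% = enzyme with DMSO and 100% = wells lacking enzyme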
PAFAH2 FP inh = PAFAH2 enzyme inhibitors, primary screen, biochemical, fluorescence polarization, human | recombinant PAFAH2, FP-rhodamine activity probe | Platelet-activating factor acetylhydrolase 2, cytoplasmic (Homo sapiens), Q99487 | inhibition, % at 3.39 µM | actives 0.99% (n = 340,000);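 active = inhibition above the mean over all tested compounds plus 3 SD, cut at about 30% in these data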;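 note: inhibitors block probe labeling of enzyme so polarization drops; 0% = enzyme with DMSO and 100% = wells lacking PAFAH2 protein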
PAFAH2 FP conf = PAFAH2 enzyme inhibitors, confirmation, biochemical, fluorescence polarization, human | shares compounds with PAFAH2 FP inh | inhibition, % at 3.39 µM | recombinant PAFAH2, FP-rhodamine activity probe | actives 65% (n = 2,300);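 active = mean inhibition over three repeats above a set limit taken from the earlier primary screen, cut at about 30% in these data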;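 note: inhibitor blocks binding of rhodamine activity probe so polarization falls; 0% = enzyme with DMSO and 100% = wells lacking PAFAH2 protein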
The depositor's hits bear a star; . = no result shown. In the library only some 2.8% were active in any assay of this set; here they are far more common.

SMILES | DAGLB inhibitor | PAFAH1B3 FP inh | pPAFAH inh | PAFAH1B2 inh | HTRA1 inh | PAFAH2 FP inh | PAFAH2 FP conf
O=C(COC(=O)C1CCCCC1)Nc1cccc(F)c1 | -6 | 4 | 10 | -1 | 2 | 89* | 79*
Cc1cccc(C(=O)O/N=C(\N)CS(=O)(=O)c2ccccc2)c1 | 0 | 2 | 16 | 4 | -6 | 44* | 36*
CCc1noc(C)c1C(=O)Nc1ccc(S(=O)(=O)N2CCC(C)CC2)cc1 | -2 | 5 | 3 | 23 | -5 | 5 | .
COc1ccc(NC(=O)CCN2CCN(S(=O)(=O)c3ccc(C(C)C)cc3)CC2)cc1 | -2 | 12 | 1 | 0 | -9 | 2 | .
C=CCn1c(C)cc(C(=O)COC(=O)c2ccc3c(c2)NC(=O)CS3)c1C | 1 | 13 | 11 | 5 | -10 | 41* | 28
Cc1c(C(=O)OCC(=O)NCc2ccc3c(c2)OCO3)cccc1[N+](=O)[O-] | -6 | 3 | 4 | 3 | 2 | 0 | .
C[C@H]1COC(=O)[C@H](Cc2ccc(F)cc2)CC/C=C/C[C@@H](CC(=O)N[C@@H](CO)Cc2ccccc2)C(=O)N1 | -2 | -1 | -1 | 17 | 3 | 8 | .
CCN(CC)S(=O)(=O)c1ccc(/C=C/C(=O)OCC(=O)NNC(=O)c2ccc(OC)cc2)cc1 | 1 | 9 | 21 | 2 | 4 | 43* | 28
NCC(O)CN1CCN(Cc2ccccc2)CC1 (stereo not given) | -2 | 4 | -2 | 5 | 3 | 3 | .
Cc1cc(C(=O)COC(=O)c2ccc(N)c([N+](=O)[O-])c2)c(C)n1Cc1ccc2c(c1)OCO2 | 1 | -4 | 2 | 0 | 10 | 10 | .
O=C(COC(=O)c1cccs1)Nc1cccc(Cl)c1 | -4 | 7 | 6 | 8 | -7 | 91* | 89*
Cc1ccc(CNC(=O)Cn2cnc(S(=O)(=O)N3CCC(C)CC3)c2)o1 | 2 | 6 | 5 | 1 | 8 | 5 | .
NC(=O)C1CCN(C2=C(NS(=O)(=O)c3ccccc3)C(=O)c3ccccc3C2=O)CC1 | 4 | 4 | 6 | 5 | 5 | -4 | .
CC(CCc1ccccc1)NC(=O)COC(=O)c1ccc(NC(=O)CC#N)cc1 (stereo not given) | -1 | -1 | -17 | 3 | -21 | 54* | 51*
O=C(OCC(=O)N1CCc2ccccc21)c1ccccc1 | -7 | 0 | 1 | 1 | -1 | 47* | 38*
Nc1ccc(C(=O)OCC(=O)Nc2cccc(S(=O)(=O)NC3=NCCCCC3)c2)cc1[N+](=O)[O-] | -2 | 4 | 6 | 3 | 2 | 54* | 60*
O=C(OCC(=O)N1CCCc2ccccc21)c1cc(S(=O)(=O)N2CCOCC2)ccc1O | -1 | -3 | 6 | 5 | -1 | 73* | 63*
COc1cc(C=O)ccc1OCCOCCOc1cc(C)ccc1Cl | -6 | -1 | 3 | -1 | -10 | -7 | .
COc1cccc(NC(=O)COC(=O)c2ccccc2C(=O)N(C)c2ccccc2)c1 | 0 | 3 | 4 | 0 | -10 | 71* | 69*
COc1cc(OC)c(N(C)S(=O)(=O)c2cccc(C(=O)OCC(=O)N(C)C3CCCCC3)c2)cc1Cl | -1 | -7 | . | 0 | 1 | 40* | 27
Cc1cccc2c(=O)oc(-c3ccccc3Cl)nc12 | 2 | 5 | 8 | 4 | -25 | 49* | 40*
COc1cc(N)c(Cl)cc1C(=O)OCC(=O)N1CCc2ccccc21 | -2 | 0 | 2 | 3 | -17 | 33* | 18
COc1cccc(CNC(=O)c2ccc(NC(=O)C3=CSCCO3)cc2)c1 | -3 | 5 | 3 | 1 | -10 | 4 | .
CC(C)(C)OC(=O)C[C@H]1C/C=C\C[C@@H](CC(=O)NCCO)C(=O)N2CCC[C@H]2COC1=O | -2 | 4 | 1 | 3 | -12 | 9 | .
CCN(CC)S(=O)(=O)c1cc(C(=O)OCC(=O)Nc2cccc(Br)c2)ccc1F | -8 | -8 | 15 | -8 | -42 | 32* | 22
SMILES | DAGLB inhibitor | PAFAH1B3 FP inh | pPAFAH inh | PAFAH1B2 inh | HTRA1 inh | PAFAH2 FP inh | PAFAH2 FP conf
C=CCNC(=O)COC(=O)c1c2c(nc3ccccc13)CCC2 | 1 | 2 | 24 | 0 | 4 | 14 | .
CCC(C(=O)Nc1ccc2[nH]ncc2c1)c1ccccc1 (stereo not given) | 0 | 13 | 1 | 14 | 2 | 7 | .
Cc1ccc(/C=c2\sc3nc(-c4ccco4)nn3c2=O)o1 | 0 | 9 | 20 | 5 | 9 | 39* | 1
Cc1ccc(S(=O)(=O)N2C(=O)CCC2C(N)=O)cc1 (stereo not given) | 0 | 10 | . | 5 | -9 | 1 | .
O=C(NNC(=O)c1cc(Cl)ccc1O)c1cccs1 | 6 | 9 | 8 | 5 | 21 | 77* | 73*
O=S(=O)(c1cccc(S(=O)(=O)N2CCCC2)c1)N1CCCCC1 | -3 | 3 | 3 | 0 | -6 | 5 | .
O=S(=O)(Nc1ccc(S(=O)(=O)N2CCCCCC2)cc1)c1cccs1 | -2 | 0 | 3 | 13 | -3 | 14 | .
Nc1ccc(C(=O)OCc2nc3ccccc3[nH]2)cc1 | -5 | 8 | 6 | 3 | -2 | 88* | 79*
Cc1noc(C)c1COc1ccc(C(=O)OCC(=O)OC(C)(C)C)cc1 | -3 | 8 | 9 | 1 | -5 | 32* | 29
Oc1[nH]c2ccccc2c1N=Nc1ccccn1 | 1 | 1 | . | 2 | 0 | 8 | .
Cc1ccc(-n2c(SCC(N)=O)nc3c(c2=O)C2(CCCC2)Cc2ccccc2-3)cc1 | 0 | -12 | 5 | 6 | -77 | -9 | .
COc1ccc(/C=C/C(=O)OCC(=O)NCc2ccccc2Cl)cc1OC | 0 | 12 | -3 | 0 | -7 | 79* | 76*
Cc1sc2nc(C(C)(C)C)oc(=O)c2c1C | -4 | -7 | 9 | 5 | -1 | 36* | 40*
CCN(c1ccc(NC(=O)COC(=O)c2cccs2)cc1)C(C)C | 0 | 5 | 11 | -6 | 6 | 30* | 19
CCN(CC)c1ccc(S(=O)(=O)N2CCOCC2)cc1NC(=O)COC(=O)/C=C/c1ccco1 | -3 | -3 | . | 2 | -11 | 55* | 42*
CC(C)=CC(=O)OCC(=O)Nc1cc(C)ccc1C | 0 | 8 | 4 | 4 | 4 | 30* | 18
